Laboratory results from ChEMBL document CHEMBL4513146, “CO-ADD screening of Karazin Kharkiv National University (Ukraine) compounds”.
Entries with a potency or affinity are not part of this list.

Legend:
Staphylococcus aureus = settings: Concentration 32 ug.mL-1;; ASSAY_TEST Inhibition of Bacterial Growth; detection method Absorption (OD600); MEDIA CAMHB; plate type 384well; NBS; CORNING #3640; time 18 hr
Escherichia coli = settings: Concentration 32 ug.mL-1;; ASSAY_TEST Inhibition of Bacterial Growth; detection method Absorption (OD600); MEDIA CAMHB; plate type 384well; NBS; CORNING #3640; time 18 hr

SMILES | Inhibition (Staphylococcus aureus) [%] | Inhibition (Escherichia coli) [%]
O=S(=O)(c1ccc2nncn2c1)N(Cc1cc(F)cc(F)c1)c1ccc2c(c1)OCO2 | 8.77 | -5.98
CCc1nnc2ccc(S(=O)(=O)N(Cc3ccc(F)cc3)c3ccccc3)cn12 | -1.95 | -12.51
COc1cccc(Sc2nc3ccccc3n3c(=O)n(CC(=O)Nc4ccccc4)nc23)c1 | -1.75 | -6.94
Cc1ccccc1Cn1nc2c(=O)n(-c3cccc(Cl)c3C)ccn2c1=O | -10.1 | -10.57
COc1ccccc1NC(=O)Cn1nc2c(Oc3ccc(Cl)cc3)nccn2c1=O | 6.15 | -7.74
CCCCN(CC)c1ccc2nnc(CCc3nc(-c4ccc(OCc5ccccc5)cc4)no3)n2n1 | 4.18 | -2.08
COc1ccc(-c2cc3c4nn(CC(=O)Nc5ccc(C)cc5C)c(=O)n4ccn3n2)cc1 | 1.83 | 2.27
O=c1c2sccc2n2c(SCc3cccc(C(F)(F)F)c3)nnc2n1Cc1cccs1 | 3.6 | -11.21
CC(C)CCn1c(=O)c2sccc2n2c(=O)n(Cc3c(F)cccc3Cl)nc12 | 13.63 | 0.76
Cc1cccc(C)c1NC(=O)CSc1nnc2ccc(C(=O)Nc3cccc(F)c3)cn12 | 12.1 | 2.91
CCCCN(C)c1ccc2nnc(CCc3nc(-c4ccc(OCc5ccccc5)cc4)no3)n2n1 | -12.25 | -8.06
CCCCc1ccc(NC(=O)Cn2nc3c(N4CCSCC4)nc4ccccc4n3c2=O)cc1 | 10.09 | 1.07
COc1ccc(NC(=O)CSc2nnc3c(=O)n(-c4cccc(F)c4)ccn23)cc1OC | 3.1 | -11.05
CSc1cccc(NC(=O)Cn2nc3c(Sc4ccccc4)nccn3c2=O)c1 | -5 | -10.44
CCOc1ccc(-n2ccn3c(SCC(=O)Nc4ccccc4C(F)(F)F)nnc3c2=O)cc1 | 16.73 | 2.18
O=C(CSc1nnc2c3cc(-c4ccc(F)cc4)nn3ccn12)NCCc1ccccc1 | 4.82 | -7.39

SMILES | Inhibition (Staphylococcus aureus) [%] | Inhibition (Escherichia coli) [%]
CCC(Sc1nnc2c(=O)n(-c3ccc(F)cc3)ccn12)C(=O)Nc1cc(OC)cc(OC)c1 (centres undefined) | 15.63 | -3.99
CCCCN(C)c1ccc2nnc(CCc3nc(-c4ccc(C(F)(F)F)cc4)no3)n2n1 | 7.8 | -3.35
CCOC(=O)c1ccccc1NC(=O)Cn1c(=O)c2nnc(C(C)C)n2c2ccccc21 | 9.86 | 0.49
COc1ccc(Cl)cc1NC(=O)CSc1nc2ccccc2n2c(C(C)C)nnc12 | -6.36 | -1.47
Cc1ccc(-c2ccc3nn(CC(=O)Nc4cccc(Cl)c4)c(=O)n3n2)cc1C | -4.46 | -9.75
Cc1ccccc1Oc1nc2ccccc2n2c(=O)n(CC(=O)Nc3ccccc3C(F)(F)F)nc12 | -0.26 | -3.73
COc1cccc(-n2ccn3c(SCC(=O)c4c[nH]c5ccccc45)nnc3c2=O)c1 | 3.92 | -5.66
Cc1ccc(NC(=O)CSc2nc3ccccc3n3cnnc23)c(C)c1 | -8.66 | -6.3
CCc1ccc(NC(=O)Cn2nc3n(Cc4ccco4)c(=O)c4sccc4n3c2=O)cc1 | -4.41 | -6.35
Cc1ccc(NC(=O)Cn2nc3c4c5c(sc4ncn3c2=O)CCCC5)cc1C | 0.13 | -5.89
O=C(Cn1nc2ccc(Sc3ccccc3)nn2c1=O)Nc1ccc(Cl)cc1 | 14.57 | 0.83
CCOC(=O)c1ccccc1NC(=O)Cn1nc2c3sc(N4CCCC4)nc3ncn2c1=O | 11.36 | -3.52
COc1ccccc1NC(=O)Cn1nc2c(SC3CCCCC3)nccn2c1=O | -13.71 | -14.54
Cc1nnc2c(S(=O)(=O)N(Cc3ccccc3)c3ccc(C(C)C)cc3)cccn12 | 6.07 | -2.4
O=S(=O)(c1ccc2nncn2c1)N(Cc1cccc(F)c1)c1ccc2c(c1)OCCO2 | 1.17 | -4.29
O=C(Cn1nc2c(Sc3cccc(F)c3)nccn2c1=O)Nc1cccc(C(F)(F)F)c1 | 12.33 | -0.7
